Data from PubChem BioAssay.
Several values for one entry are separate records, joined by “and”; a condition that tells them apart may be missing. Equal values may be shown once. Results filed as inconclusive are left out. Activity calls are given as the source filed them. Cut-off read from the data, not from the text of the source, unless noted: active = percent of DMSO control GFP below about 86%; inactive = the rest, inconclusive results apart.

What was measured:
[1] = yeast TOR pathway RPL19A-GFP modulators, primary screen, cell-based, S. cerevisiae, multiplex flow cytometry (AID 1862);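 note: lower values mimic rapamycin by blocking the RPL19A rise seen in DMSO cells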; conditions: S. cerevisiae RPL19A-GFP strain, flow cytometry fluorescence, 3 h; at 10 µM; stronger effect = lower value
[2] = modulators of MEP2-GFP levels in yeast, primary screen, S. cerevisiae, multiplex flow cytometry (AID 1867;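 active = GFP response, as percent of the DMSO control, above the screen-wide mean plus 3 SD, about 139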;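 note: median GFP channel fluorescence of barcode-gated MEP2-GFP cells measured by flow cytometry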); conditions: S. cerevisiae MEP2-GFP strain, 3 h, at 10 µM, stronger effect = higher value, 100% means same as DMSO wells
[3] = modulators of CIT2-GFP expression in yeast, primary screen, S. cerevisiae, GFP fusion, multiplex flow cytometry (AID 1870;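 active = percent response above a set limit, the screen-wide mean plus 3 SD, cut at about 130% in these data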;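 note: barcoded CIT2-GFP strain pooled with four other GFP strains with rapamycin as positive control; median GFP fluorescence per well over plate mean of DMSO wells so 100% = DMSO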); conditions: 3 h, at 10 µM, stronger effect = higher value
[4] = modulators of LAP4-GFP expression in yeast, primary screen, S. cerevisiae, multiplex flow cytometry (AID 1873;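 active = GFP signal, as percent of the solvent control, above the screen mean plus 3 SD, about 149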); conditions: 3 h, at 10 µM, stronger effect = higher value
[5] = modulators of AGP1-GFP expression in yeast TOR pathway, primary screen, cell-based, multiplex flow cytometry, S. cerevisiae (AID 1887;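 active = GFP signal above the screen-wide mean plus 3 SD, that is over about 124.5% of the solvent control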;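 note: AGP1-GFP fusion strain of S. cerevisiae within a five-strain barcoded multiplex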); conditions: 3 h, at 10 µM, stronger effect = higher value
[6] = inhibitors of CD8+ T cell-vesicle binding, pilot screen, LFA-1/ICAM-1 modulator project, MLPCN validation set, flow cytometry (AID 2523;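 active = response below a set limit, under 55% cells CD8-positive and vesicle-bound, and CD8 cells' 90th-percentile brightness under 279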;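 for vesicle binding response: mean PE anti-B7-1 fluorescence of CD8+ cells relative to row control; 100% = QL9-loaded vesicles with DMSO vehicle in the same plate row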); conditions: 2C mouse CD8+ T cells, at 7 µM, stronger effect = lower value; double positive events: measured here: CD8+/vesicle+ event percentage
[7] = target: Integrin beta-1 (Homo sapiens) + Integrin alpha-4 (Homo sapiens) (UniProt P13612+P05556); assay: inhibition of HUTS-21 binding to VLA-4, pilot screen, VLA-4 allosteric modulator project, U937 cells, HUTS-21 mAb, flow cytometry, validation set (AID 2674;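 active = inhibition above 50%, about 3 SD of the validation set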;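 note: antibody binding induced by the VLA-4 ligand LDV present at three times its Kd; 0% = LDV ligand with antibody and no compound and 100% = antibody without LDV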); conditions: HUTS-21 LIBS mAb binding, at 6.7 µM, stronger effect = higher value, binding induced by LDV ligand
[8] = superoxide lowering in aged yeast cells, pilot screen, validation compound set (AID 2706;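 active = superoxide response below 65% of plate, a cut near 3 SD across the whole screen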;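 note: yeast exposed to compound for one week at 30 degrees C before staining; 100% = mean of all compound wells on the same plate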); conditions: S. cerevisiae aging, superoxide DHE fluorescence; at 10 µM; stronger effect = lower value
[9] = target: Beta-adrenergic receptor kinase 1 (Homo sapiens) (UniProt P25098); assay: GRK2 binders displacing RNA aptamer, biochemical, validation, human GRK2, bead flow cytometry (AID 488806;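 active = aptamer binding inhibition above 30%, about 3 SD of noise from non-fluorescent compounds; inactive = inhibition at or below 30%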); conditions: bead-bound GRK2, FAM-aptamer displacement, at 10 µM, stronger effect = higher value
[10] = target: Beta-2 adrenergic receptor (Homo sapiens) (UniProt P07550); assay: beta2AR agonists driving receptor internalization, pilot screen, cell-based, FAP fluorogen, flow cytometry, validation set (AID 504459;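 active = percent response above 42, roughly 3 SD of non-fluorescent test compounds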;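 note: agonist-driven loss of surface beta2AR via internalization measured by FAP dye flow cytometry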); conditions: Am2.2-beta2AR cells, FAP surface receptor flow cytometry; at 10 µM; stronger effect = higher value
[11] = target: AP-2 complex subunit beta (Homo sapiens) (UniProt P63010); assay: inhibitors of arrestin peptide binding to AP2, pilot screen, biochemical, validation set, GST-AP2 beads, flow cytometry (AID 504541;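 active = inhibition above 54%, about 3 SD of non-fluorescent compounds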;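 note: AP2 carries R879A mutation and is captured from E. coli lysate; bead-bound FITC arrestin peptide fluorescence measuring arrestin peptide binding to AP2; 0% = DMSO wells and 100% = excess unlabeled arrestin peptide control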); conditions: FITC arrestin peptide, at 10 µM, stronger effect = higher value, AP2 beta2 appendage fragment, R879A mutant
[12] = yeast V-ATPase proton transport modulators, S. cerevisiae, pHLuorin, HTS validation (AID 504600; in the data active = response above about 15%;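 note: plate controls were DMSO for no effect and reference compound for full effect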); conditions: S. cerevisiae pHLuorin cytosolic pH, at 10 µM, stronger effect = higher value
[13] = tested on: anti-desmoglein-3 scFv antibody binding to human DSG3; assay: inhibitors of anti-DSG3 scFv binding to DSG3, pilot screen, biochemical, validation compound set, bead-based, flow cytometry (AID 588368;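 active = binding below the plate cutoff, the plate median minus 3 SD, with a reading above zero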;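 note: signal is the median channel fluorescence of bead-bound GFP antibody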); conditions: Protein G beads, DSG3-Fc, scFv-GFP binding, at 10 µM, stronger effect = lower value
[14] = inhibitors of fungal efflux pumps CDR1, CDR2, MDR1, pilot screen, validation compound set, multiplex, phenotypic (AID 588506;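 active = efflux inhibition above 0.42, the validation set average plus 4 SD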;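 note: Nile Red retained in cells so higher fluorescence means more efflux inhibition; 0 = negative control wells and 1 = enniatin B 25 µM full block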); conditions: S. cerevisiae pump-expressing triplex, Nile Red efflux flow cytometry; at 10 µM; stronger effect = higher value; the pumps come from Candida albicans
[15] = target: ATP-binding cassette sub-family B member 6 (Homo sapiens) (UniProt Q9NP58); assay: ABCB6 transporter inhibitors, pilot screen, K562-ABCB6 cells, flow cytometry, validation set (AID 588550;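 active = inhibition above the screen-wide mean plus 3 SD, about 51%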;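 note: 0% = DMSO wells and 100% = benzethonium chloride 70 µM positive control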); conditions: K562-ABCB6 porphyrin accumulation, 1 h, at 10 µM, stronger effect = higher value
[16] = promoters of myeloid differentiation in arrested cells, primary screen, cell-based, GFP/MAC1 double positive, flow cytometry, validation set (AID 588685;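 active = differentiation response of at least 50%, scaled between solvent and reference control, from cells with both markers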;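 note: compound exposure lasts four days before antibody staining and flow analysis; 0% = DMSO wells and 100% = 5 µM fulvestrant positive control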); conditions: ER-HoxA9 marrow cells, stronger effect = higher value, normalized: vehicle 0, fulvestrant 100

Chain of AP-2 complex subunit beta (Homo sapiens) (P63010 whole entry, looked up, the tested form may be a part, one chain of several): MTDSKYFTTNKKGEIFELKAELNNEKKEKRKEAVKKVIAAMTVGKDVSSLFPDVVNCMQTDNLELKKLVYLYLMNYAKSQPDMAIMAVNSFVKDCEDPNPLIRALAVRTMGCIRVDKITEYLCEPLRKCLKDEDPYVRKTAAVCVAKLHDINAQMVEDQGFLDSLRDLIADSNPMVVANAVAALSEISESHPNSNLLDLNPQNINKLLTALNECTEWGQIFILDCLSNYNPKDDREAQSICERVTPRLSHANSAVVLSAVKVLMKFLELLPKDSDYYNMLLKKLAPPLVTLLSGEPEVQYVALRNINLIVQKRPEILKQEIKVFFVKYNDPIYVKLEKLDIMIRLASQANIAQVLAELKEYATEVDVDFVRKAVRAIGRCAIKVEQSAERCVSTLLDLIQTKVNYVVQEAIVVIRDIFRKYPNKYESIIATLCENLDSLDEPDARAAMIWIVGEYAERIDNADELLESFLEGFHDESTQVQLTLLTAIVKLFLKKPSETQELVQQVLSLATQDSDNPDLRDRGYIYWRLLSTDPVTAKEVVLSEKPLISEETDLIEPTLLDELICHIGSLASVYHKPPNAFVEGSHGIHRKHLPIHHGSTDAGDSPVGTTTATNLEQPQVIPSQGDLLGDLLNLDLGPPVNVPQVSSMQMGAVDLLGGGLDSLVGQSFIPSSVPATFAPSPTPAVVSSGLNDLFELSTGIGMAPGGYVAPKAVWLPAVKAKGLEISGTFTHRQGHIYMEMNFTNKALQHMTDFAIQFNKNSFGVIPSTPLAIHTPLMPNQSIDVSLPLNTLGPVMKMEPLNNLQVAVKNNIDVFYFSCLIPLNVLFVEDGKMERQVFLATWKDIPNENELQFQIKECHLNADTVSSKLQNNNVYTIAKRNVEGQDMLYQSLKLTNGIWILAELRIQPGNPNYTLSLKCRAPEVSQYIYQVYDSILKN
Chain of Beta-2 adrenergic receptor (Homo sapiens) (P07550 whole entry, looked up): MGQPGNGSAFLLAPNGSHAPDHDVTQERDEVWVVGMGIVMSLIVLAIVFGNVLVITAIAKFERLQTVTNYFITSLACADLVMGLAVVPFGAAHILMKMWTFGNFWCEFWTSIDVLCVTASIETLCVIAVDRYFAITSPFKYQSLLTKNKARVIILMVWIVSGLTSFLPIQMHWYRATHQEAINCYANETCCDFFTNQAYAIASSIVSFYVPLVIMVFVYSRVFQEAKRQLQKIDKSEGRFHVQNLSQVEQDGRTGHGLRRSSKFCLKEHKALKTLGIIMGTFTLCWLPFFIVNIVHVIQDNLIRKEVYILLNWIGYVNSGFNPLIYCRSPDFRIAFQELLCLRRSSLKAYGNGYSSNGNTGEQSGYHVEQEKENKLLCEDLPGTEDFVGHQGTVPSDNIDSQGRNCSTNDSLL
Chain of Beta-adrenergic receptor kinase 1 (Homo sapiens) (P25098 whole entry, looked up): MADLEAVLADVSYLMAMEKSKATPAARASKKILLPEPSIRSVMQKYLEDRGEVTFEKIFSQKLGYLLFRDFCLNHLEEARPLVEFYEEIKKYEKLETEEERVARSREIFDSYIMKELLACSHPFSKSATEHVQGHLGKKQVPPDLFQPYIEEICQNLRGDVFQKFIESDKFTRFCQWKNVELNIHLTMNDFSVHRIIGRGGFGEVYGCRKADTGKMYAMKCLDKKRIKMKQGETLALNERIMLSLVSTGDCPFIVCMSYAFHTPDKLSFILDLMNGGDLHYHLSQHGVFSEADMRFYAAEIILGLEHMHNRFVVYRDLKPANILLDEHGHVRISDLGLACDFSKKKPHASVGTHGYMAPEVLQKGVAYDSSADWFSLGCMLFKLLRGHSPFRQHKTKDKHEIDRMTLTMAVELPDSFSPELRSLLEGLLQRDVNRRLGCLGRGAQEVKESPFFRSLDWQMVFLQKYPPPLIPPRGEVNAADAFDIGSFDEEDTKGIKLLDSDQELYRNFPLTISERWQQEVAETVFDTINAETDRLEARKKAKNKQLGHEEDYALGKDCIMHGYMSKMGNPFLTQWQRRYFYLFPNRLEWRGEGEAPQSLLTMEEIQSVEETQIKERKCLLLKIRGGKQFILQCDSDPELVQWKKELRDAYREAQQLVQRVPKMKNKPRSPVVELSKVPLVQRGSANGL
Chain of Integrin beta-1 (Homo sapiens) + Integrin alpha-4 (Homo sapiens) (P05556 whole entry, looked up): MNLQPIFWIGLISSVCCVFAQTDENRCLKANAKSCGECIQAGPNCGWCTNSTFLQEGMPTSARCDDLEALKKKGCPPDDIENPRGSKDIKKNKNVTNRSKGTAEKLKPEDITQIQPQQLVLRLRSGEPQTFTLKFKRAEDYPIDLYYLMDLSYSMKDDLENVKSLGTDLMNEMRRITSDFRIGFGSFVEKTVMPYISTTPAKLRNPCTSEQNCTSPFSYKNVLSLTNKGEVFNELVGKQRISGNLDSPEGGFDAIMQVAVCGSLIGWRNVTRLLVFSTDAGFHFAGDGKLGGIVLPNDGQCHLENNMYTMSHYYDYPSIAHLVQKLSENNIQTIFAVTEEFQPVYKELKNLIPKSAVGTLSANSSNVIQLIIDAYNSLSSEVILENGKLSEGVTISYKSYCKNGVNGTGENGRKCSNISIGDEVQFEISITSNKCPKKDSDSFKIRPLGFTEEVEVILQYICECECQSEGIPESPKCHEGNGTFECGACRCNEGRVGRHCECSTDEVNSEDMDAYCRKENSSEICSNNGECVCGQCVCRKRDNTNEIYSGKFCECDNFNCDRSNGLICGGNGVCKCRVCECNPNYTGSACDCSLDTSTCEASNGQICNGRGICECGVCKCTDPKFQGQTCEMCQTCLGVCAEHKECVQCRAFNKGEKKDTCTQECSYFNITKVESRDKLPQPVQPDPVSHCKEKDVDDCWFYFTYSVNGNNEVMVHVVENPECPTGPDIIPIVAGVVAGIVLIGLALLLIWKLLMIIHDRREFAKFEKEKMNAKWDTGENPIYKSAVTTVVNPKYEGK
Chain of Integrin beta-1 (Homo sapiens) + Integrin alpha-4 (Homo sapiens) (P13612 whole entry, looked up): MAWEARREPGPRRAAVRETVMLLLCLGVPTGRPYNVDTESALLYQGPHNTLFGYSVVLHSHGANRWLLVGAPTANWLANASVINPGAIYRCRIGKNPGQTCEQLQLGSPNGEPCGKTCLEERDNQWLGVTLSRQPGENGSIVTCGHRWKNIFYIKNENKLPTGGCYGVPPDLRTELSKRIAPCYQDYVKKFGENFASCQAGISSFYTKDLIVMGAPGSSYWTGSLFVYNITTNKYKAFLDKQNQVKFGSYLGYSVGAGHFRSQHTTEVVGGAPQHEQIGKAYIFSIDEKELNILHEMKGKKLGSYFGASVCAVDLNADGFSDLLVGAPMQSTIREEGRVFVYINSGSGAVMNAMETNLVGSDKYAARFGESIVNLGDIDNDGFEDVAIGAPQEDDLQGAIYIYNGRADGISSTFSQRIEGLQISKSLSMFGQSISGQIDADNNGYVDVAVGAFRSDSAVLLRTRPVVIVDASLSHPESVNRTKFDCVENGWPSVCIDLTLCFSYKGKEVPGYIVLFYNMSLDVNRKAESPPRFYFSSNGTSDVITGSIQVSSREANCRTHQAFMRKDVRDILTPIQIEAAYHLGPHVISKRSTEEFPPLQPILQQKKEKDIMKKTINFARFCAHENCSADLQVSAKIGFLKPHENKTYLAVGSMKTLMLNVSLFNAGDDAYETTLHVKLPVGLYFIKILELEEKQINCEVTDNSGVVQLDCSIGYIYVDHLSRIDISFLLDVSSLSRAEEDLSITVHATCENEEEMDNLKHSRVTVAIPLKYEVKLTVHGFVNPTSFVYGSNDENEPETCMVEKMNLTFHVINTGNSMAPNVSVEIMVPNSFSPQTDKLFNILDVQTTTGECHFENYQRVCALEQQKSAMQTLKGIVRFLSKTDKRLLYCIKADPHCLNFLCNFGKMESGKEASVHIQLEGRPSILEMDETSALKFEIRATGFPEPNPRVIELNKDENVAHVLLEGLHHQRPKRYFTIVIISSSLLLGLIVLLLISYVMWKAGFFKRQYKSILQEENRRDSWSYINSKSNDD
Chain of ATP-binding cassette sub-family B member 6 (Homo sapiens) (Q9NP58 whole entry, looked up): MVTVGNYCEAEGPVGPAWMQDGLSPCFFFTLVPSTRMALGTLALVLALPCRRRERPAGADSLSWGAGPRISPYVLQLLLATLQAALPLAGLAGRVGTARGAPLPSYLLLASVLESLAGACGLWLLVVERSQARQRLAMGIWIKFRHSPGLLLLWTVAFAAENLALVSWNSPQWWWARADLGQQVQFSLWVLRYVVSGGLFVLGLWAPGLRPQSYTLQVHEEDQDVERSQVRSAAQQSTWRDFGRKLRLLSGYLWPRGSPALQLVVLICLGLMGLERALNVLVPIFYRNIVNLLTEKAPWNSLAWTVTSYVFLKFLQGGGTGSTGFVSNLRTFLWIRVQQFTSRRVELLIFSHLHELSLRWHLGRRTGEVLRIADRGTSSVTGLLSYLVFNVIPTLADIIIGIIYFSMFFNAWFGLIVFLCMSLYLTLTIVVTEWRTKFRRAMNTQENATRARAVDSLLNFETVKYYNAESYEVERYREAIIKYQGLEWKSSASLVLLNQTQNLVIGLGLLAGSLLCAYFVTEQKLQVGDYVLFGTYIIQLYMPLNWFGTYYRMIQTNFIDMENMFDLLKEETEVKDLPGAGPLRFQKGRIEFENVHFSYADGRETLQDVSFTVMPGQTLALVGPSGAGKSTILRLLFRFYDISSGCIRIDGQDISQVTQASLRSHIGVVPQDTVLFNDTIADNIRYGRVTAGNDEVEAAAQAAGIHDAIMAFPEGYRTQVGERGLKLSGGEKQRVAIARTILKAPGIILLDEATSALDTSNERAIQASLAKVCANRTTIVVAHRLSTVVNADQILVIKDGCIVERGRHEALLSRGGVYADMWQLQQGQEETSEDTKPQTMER

Row | Compound | percent of DMSO control GFP [1] | GFP response vs DMSO [2] | percent response of DMSO control [3] | GFP response vs DMSO [4] | GFP response, % of DMSO [5] | double positive events [6] | vesicle binding response [6] | inhibition [7] | superoxide response (% of plate) [8] | aptamer binding inhibition [9] | response [10] | inhibition [11] | response [12] | binding (% of control) [13] | efflux inhibition (fraction of control) [14] | inhibition [15] | differentiation response [16]
1 | NC(N)=N/N=C/c1cccc(Cl)c1Cl | 104% (inactive) | 96.3% (inactive) | 98.6% (inactive) | 103% (inactive) | 98.8% (inactive) | 66.1% | 157% (inactive) | 9.13% (inactive) | 97.9% (inactive) | -3% (inactive) | 22.4% (inactive) | 14.4% (inactive) | -0.64% (inactive) | 102% (inactive) | -0.24 (inactive) | 4% (inactive) | -18.4% (inactive)
2 | O=C(N/N=C/c1ccc([N+](=O)[O-])o1)c1ccc(O)cc1 | 103% (inactive) | 118% (inactive) | 112% (inactive) | 77.6% (inactive) | 97.5% (inactive) | 47.6% | 209% (inactive) | -21.7% (inactive) | 136% (inactive) | -1% (inactive) | -5.96% (inactive) | -8.31% (inactive) | 4% (inactive) | 110% (inactive) | 0.12 (inactive) | 8% (inactive) | 14.7% (inactive)
3 | CN(C)C(=O)Oc1cccc([N+](C)(C)C)c1 | 95.7% (inactive) and 98.8% (inactive) | 104% (inactive) and 109% (inactive) | 100% (inactive) and 91% (inactive) | 115% (inactive) and 112% (inactive) | 110% (inactive) and 105% (inactive) | 55.5% and 63.8% | 158% (inactive) and 4880% (inactive) | -2.82% (inactive) and 3.67% (inactive) | 93.6% (inactive) and 108% (inactive) | -3% (inactive) and 4% (inactive) | -26.2% (inactive) and -0.74% (inactive) | -12.1% (inactive) and 15% (inactive) | 0% (inactive) and -1.87% (inactive) | 106% (inactive) and 97.8% (inactive) | 0 (inactive) and -0.13 (inactive) | 2% (inactive) and 4% (inactive) | -0.06% (inactive) and -15.2% (inactive)
4 | CC(C)(C)NCC(O)COc1ccccc1C(=O)CCc1ccccc1 (stereo not drawn) | 101% (inactive) | 101% (inactive) | 96.4% (inactive) | 108% (inactive) | 122% (inactive) | 60.4% | 196% (inactive) | 44% (inactive) | 129% (inactive) | -1% (inactive) | -37.6% (inactive) | -9.53% (inactive) | -4.49% (inactive) | 104% (inactive) | 0.04 (inactive) | 8% (inactive) | 46.2% (inactive)
5 | N/C(Cc1ccc(Cl)cc1Cl)=N\OC(=O)c1ccc(Br)o1 | 93.5% (inactive) | 128% (inactive) | 106% (inactive) | 167% (active) | 43.5% (inactive) | 52.1% | 224% (inactive) | -11.3% (inactive) | 124% (inactive) | -2% (inactive) | 6.81% (inactive) | -11% (inactive) | 3.34% (inactive) | 105% (inactive) | -0.39 (inactive) | 2% (inactive) | 2.4% (inactive)
6 | CCOC(=O)c1c(O)c2c([nH]c1=O)CCCC2 | 100% (inactive) | 91.9% (inactive) | 101% (inactive) | 102% (inactive) | 96% (inactive) | 69.7% | 109% (inactive) | -34.6% (inactive) | 101% (inactive) | 3% (inactive) | -11% (inactive) | 17.2% (inactive) | -2.71% (inactive) | 99.3% (inactive) | 0.01 (inactive) | 9% (inactive) | 5.6% (inactive)
7 | CN(Cc1c(C(=O)N(C)Cc2ccccc2)nc2ccccn12)CC1Cc2ccccc2O1 (stereo not drawn) | 98.4% (inactive) | 104% (inactive) | 98.2% (inactive) | 89.4% (inactive) | 93.7% (inactive) | 61.4% | 2590% (inactive) | -11.8% (inactive) | 105% (inactive) | 3% (inactive) | 0.21% (inactive) | -19.1% (inactive) | -0.37% (inactive) | 98.2% (inactive) | 0.17 (inactive) | 14% (inactive) | -2.64% (inactive)
8 | CC1(C)S[C@@H]2[C@H](NC(=O)Cc3ccccc3)C(=O)N2[C@H]1C(=O)O | 105% (inactive) | 102% (inactive) | 98.3% (inactive) | 101% (inactive) | 119% (inactive) | 66.2% | 185% (inactive) | 15.1% (inactive) | 92.1% (inactive) | 3% (inactive) | -19.9% (inactive) | 1.23% (inactive) | -1.26% (inactive) | 99.7% (inactive) | 0.08 (inactive) | 10% (inactive) | 2.89% (inactive)
9 | COc1cccc(C2CC(=O)C3=C(C2)Nc2ccccc2N(C(=O)CCC(=O)O)C3c2ccc(F)cc2)c1 (stereo not drawn) | 95% (inactive) | 149% (active) | 102% (inactive) | 89.1% (inactive) | 93.8% (inactive) | 64% | 213% (inactive) | 11.3% (inactive) | 98% (inactive) | 4% (inactive) | -3.62% (inactive) | 30.9% (inactive) | -2.19% (inactive) | 102% (inactive) | -0.13 (inactive) | 4% (inactive) | -1.64% (inactive)
